# In PubChem BioAssay AID720697 (Broad Institute, 2013):
# Entries with a potency or affinity are not part of this list. Results filed as inconclusive are left out. Activity calls are given as the source filed them.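 How the source made its calls: active means signal loss with fitted half-maximal concentration at or below twice the top valid tested dose in every test run; inconclusive means runs disagree, flat 30 to 70% signal loss, or poor fit; inactive means all runs flat, opposite direction, or potency beyond limit.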
# Test: HEK293T cytotoxicity, dose response, cytotoxicity control for miR-122 modulator project, cell-based, inhibitor set, cherry-pick, set 2 (AID 720697);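 further: 0% = median of neutral control wells and -100% = MG132 positive control wells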
# Conditions: HEK293T viability, CellTiter-Glo luminescence, 48 h; series mostly up to 26 µM; activity change, negative = cytotoxicity: at the top concentration
row,Compound,"activity change, negative = cytotoxicity"
1,COc1cccc(C(=O)Nc2ccc3c(c2)C(=O)N(C)[C@H]2CC[C@H](CC(=O)NCc4ccc(F)cc4)O[C@H]2CO3)c1,-30% (inactive)
2,CCOc1ccc(NC(=S)N(CCCN2CCCC2)Cc2cccn2Cc2ccc(Cl)cc2)cc1,11.3% (inactive)
3,O=C(NCC(c1cccnc1)N1CCOCC1)NC1CCCCC1 (centres undefined),83.2% (inactive)
4,CC(C)CC#Cc1ccc2c(c1)O[C@H](CN(C)C(=O)c1cnccn1)[C@H](C)CN([C@@H](C)CO)S2(=O)=O,200% (inactive)
